Shown are actives, neighbours in structure and some others; about 11% of the full set was active somewhere.
Vaccinia Venus = vaccinia inhibition (Venus reporter); Vaccinia virus Venus reporter expression, fluorescence; AID 720580; 330,000 compounds, 0.46% hits; Potency, µM (series often up to 36.5 µM), most hits filed as inhibitors; calls by dose curve; tested in A549 cells; note: nearly all actives have a fitted effect of over 30% in size
Vaccinia mCherry = vaccinia inhibition (mCherry reporter); Potency, µM (doses to about 36.5 µM), most hits filed as inhibitors; 310,000 compounds, 0.63% hits; Vaccinia virus mCherry reporter infection, fluorescence; calls by dose curve; tested in A549 cells; note: nearly all actives have a fitted effect of over 35% in size
Pf growth 48h = P. falciparum growth inhibition at 48 hours (one generation). Potency, µM (series often up to 28.7 µM), hits mostly inhibitors. P. falciparum luciferase growth in erythrocytes, 48 h. 310,000 compounds, 5.9% hits
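In quantitative HTS format, infected erythrocytes bearing luciferase-reporter parasites were treated for a single generation at 37 C. Luminescence after adding detection reagent served as the growth measure.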
HCV inhibitor = HCV inhibition. Potency, µM (titrated, usually from 41.8 µM), usual class: inhibitors. 340,000 compounds, 3.4% hits. Huh7.5.1 HCVcc-Cre infection, luciferase reporter, 44 h
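Antiviral activity was scored by luciferase reporter output from cells infected with HCVcc-Cre (~0.5 moi) in presence of compound, 44 h infection period, cells seeded 1,000/well 4 h prior.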
NS1 inh = blocks influenza NS1 protein function; Potency, µM (doses to about 46.1 µM); 270,000 compounds, 0.4% hits; AID 2326; calls by dose curve; note: actives are rising curves; nearly all actives have a fitted effect of over 50% in size
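Read-out: OD600 growth recovery of NS1-expressing budding yeast. Cells grown overnight at 30C in -URA glucose medium, washed, resuspended and diluted 1:100 in 2% galactose assay medium, pH 6.0. Same strain lacking NS1 served as positive control.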
Pf growth 96h = P. falciparum growth inhibition at 96 hour, primary screen for plastid delayed-death inhibitors. P. falciparum luciferase reporter growth, 96 h. Potency, µM (doses to about 28.7 µM), hits mostly inhibitors. 320,000 compounds, 6.9% hits
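Infected RBCs, 2% Hct / 0.05% parasitemia final; luciferase-reporter P. falciparum; cpd 96 h, 37 C, 5% CO2; luciferase detection reagent; luminescence.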
A number is an active result; i = inactive; ? = inconclusive; nt = not tested or not shown; [ ] = dose if it differs, or a comment. Unless noted, calls come from the whole dose curve; as a rule, active = well fitted inhibition curve with a large enough effect; inconclusive = small, poorly fitted or top-dose-only effect, or another doubt; inactive = no such curve, though single readings can be large or run the other way.

SMILES	Vaccinia Venus	Vaccinia mCherry	Pf growth 48h	HCV inhibitor	NS1 inh	Pf growth 96h
C=CCn1c(=N)n(CC(O)COc2ccccc2OC)c2ccccc21 (configuration not stated)	i	i	nt	?	i	?
Cc1ccc(-c2onc(C)c2C)cc1S(=O)(=O)N1CCc2ccccc21	?	i	nt	nt	nt	nt
COC(=O)CCCC1=CC2=C(c3ccccc3)C(=O)C(C)(OC(=O)C3CCCC3)C(=O)C2=CN1CCCCO (configuration not stated)	i	i	?	i	i	?
Cc1ccnc(NC(=O)CCC(=O)N(Cc2ccco2)C(C(=O)NC(C)C)c2ccc(F)cc2)c1 (configuration not stated)	i	i	i	i	i	?
COc1ccccc1NC(=O)c1ccc2nsnc2c1	i	i	i	i	i	i
Cc1ccccc1CSc1nc2c(c(=O)[nH]1)CCC2	nt	nt	i	i	?	?
Cc1ccc2cc3cc(C(=O)NCc4ccco4)oc3nc2c1	i	?	2.9µM	i	i	?
O=C(CSc1nccn1-c1cccc(Cl)c1)NO	i	?	0.738µM	i	nt	?
Cc1nn(Cc2ccccc2)c(Cl)c1C(=O)OC(C)C(=O)Nc1ccc(F)cc1Cl (configuration not stated)	i	i	?	?	i	13µM
COc1ccccc1C(=O)O[C@H]1[C@H](Cc2ccccc2)NS(=O)(=O)[C@H]2C[C@@H]3C=C[C@]12O3	i	i	?	i	nt	5.9µM
COc1ccc(CNC(=O)c2cc3oc4ccccc4c3n2C)cc1OC	i	i	nt	nt	nt	nt
COc1ccc2[nH]c3c(c2c1)CCNC3C (configuration not stated)	i	?	i	?	i	9.28µM
CN(C)c1ccc(C(=O)N/N=C/c2ccccn2)cc1	nt	nt	i	i	i	9.3µM
Cc1ccc(NC(=S)NC2CC3CCC(C2)N3Cc2ccco2)c(C)c1 (configuration not stated)	i	i	i	i	i	?
C[C@@H]1C[C@H]2[C@H]3C[C@@H](F)C4=CC(=O)C=C[C@]4(C)[C@@]3(Cl)[C@@H](O)C[C@@]2(C)[C@@H]1C(=O)COC(=O)C(C)(C)C	nt	nt	4.78µM	nt	nt	4.78µM
CCCCCCCCCCOC(=O)Cn1c(COc2cccc(C)c2)[n+](C)c2ccccc21	?	i	?	?	i	5.2µM
Cc1ccc(-c2csc(NC(=O)/C=C/c3cccs3)n2)cc1C	i	?	?	11.2µM	i	?
Cc1cnn(-c2cc(N/N=C/c3ccccc3)ncn2)c1	nt	nt	i	i	i	i
COc1ccc2[nH]cc(CCNC(=O)/C=C/[C@H]3O[C@@H](n4cnc5c(NC(=O)c6ccccc6)ncnc54)[C@H](O)[C@@H]3O)c2c1	i	i	nt	nt	nt	nt
Fc1ccc(CSc2nnc(CN3CCOCC3)n2-c2ccccc2)c(Cl)c1	i	i	nt	i	i	?
O=C(COc1ccc(Br)cc1)N1CCN(c2ccccc2)CC1	i	nt	nt	i	i	4.7µM
O=C(Nc1nc2cc3c(cc2s1)OCCO3)C1CCCCC1	i	?	i	?	nt	i
CC1(C)Cc2cccc(OCC(=O)N3CCN(S(=O)(=O)c4ccccc4)CC3)c2O1	i	i	?	i	i	4.7µM
CCCC1CCC(C(=O)Nn2cnc3ccccc3c2=O)CC1 (configuration not stated)	i	i	i	i	i	2.1µM
Clc1ccccc1Nc1ncnc2c1nc1n2CCCCC1	i	i	nt	nt	nt	nt
SMILES	Vaccinia Venus	Vaccinia mCherry	Pf growth 48h	HCV inhibitor	NS1 inh	Pf growth 96h
COc1ccc(CNC(=O)c2ccc(Cn3nc(C)cc3C)o2)cc1	nt	nt	i	i	i	1.5µM
Cc1ccc(-n2c(SCc3nc(-c4ccc(Cl)cc4)no3)nnc2-c2ccncc2)cc1	i	i	nt	nt	nt	nt
O=C(CSc1nnc(-c2ccc(O)cc2)n1Cc1ccco1)c1ccccc1	i	nt	nt	i	i	i
c1ccc(Nc2nnc(-c3cccc4ccccc34)o2)cc1	i[7.34 µM]	i[7.34 µM]	i	?	i	i
CCOc1cc2c3c(c1)C(C)CC(C)(C)N3C(=O)C2=O (configuration not stated)	i	i	?	nt	i	0.83µM
Cc1ccc2ncc(C(=O)NCCc3ccc(S(N)(=O)=O)cc3)c(=O)n2c1	i[7.34 µM]	i[7.34 µM]	nt	nt	nt	nt
COc1ccc(NC(=S)NCc2ccco2)cc1	i	i	i	i	i	i
CCCOc1ccc(C(C)=O)cc1CSCCC#N	i	nt	i	i	i	?
O=C(COc1ccc([N+](=O)[O-])cc1)Nc1ccc(C(=O)NCc2cccnc2)cc1	nt	nt	?	i	i	i
OCc1ccnc2oc3ccccc3c12	i	i	nt	i	nt	nt
COc1ccc(N2C(=O)CC(Cc3ccccc3)C2=O)cc1 (configuration not stated)	nt	nt	i	i	i	i
Cc1ccc(OCC(=O)N/N=C/c2ccco2)cc1	i	i	nt	i	i	i
c1cn(-c2ncnc3sc4c(c23)CCCC4)cn1	?	nt	i	i	i	0.165µM
CCOC(=O)c1ccc(N2N=C(C)/C(=C/C=C/c3ccco3)C2=O)cc1	nt	nt	i	i	i	13.1µM
CCOC(=O)c1c(NC(=O)CSc2ncccn2)sc2c1CC(C)(C)NC2(C)C	i	i	14.7µM	i	i	9.28µM
CCc1nn2cc(C(=O)c3cc(C)ccc3O)cnc2c1-c1ccc(F)cc1	i	i	2.62µM	?	i	i
O=C(CC(=O)Nc1ccc(Cl)cc1)N/N=C\c1cccc(F)c1	i	i	i	i	i	10.4µM
CCn1c2ccccc2c2cc(NC(=O)COC(=O)c3cc(S(N)(=O)=O)c(Cl)cc3Cl)ccc21	?	11µM	i	?	i	i
N/C(=N\N=C/c1ccc(-c2ccc(O)c(C(=O)O)c2)o1)N[N+](=O)[O-]	nt	nt	i	i	i	i
COCc1cc(C)nc(OCC(=O)N/N=C/c2ccc(-c3cc([N+](=O)[O-])ccc3C)o2)c1C#N	i	i	i	i	i	i
COc1ccc(NC(=O)c2ccco2)cc1S(=O)(=O)N1CCCCC1	i	i	i	i	i	i
FC(F)(F)c1nc2ccccc2nc1N/N=C/c1c(Cl)cccc1Cl	i	nt	9.28µM	i	i	i
Oc1ccc(C(c2nnnn2C2CCCCC2)N2CCOCC2)cc1 (configuration not stated)	i	i	i	i	i	?
CC(C)(C)OC(=O)N1CCC[C@H]1c1nnc(SCc2c(Cl)cccc2Cl)o1	i	nt	9.28µM	i	i	?
CCC(Sc1ccccn1)C(=O)Nc1cccc([N+](=O)[O-])c1 (configuration not stated)	i	i	i	i	i	i
SMILES	Vaccinia Venus	Vaccinia mCherry	Pf growth 48h	HCV inhibitor	NS1 inh	Pf growth 96h
COc1ccc(OC2C(=O)N(c3ccc(C)c(C)c3)C2c2ccc(OC)c(OC)c2)cc1 (configuration not stated)	i	i	9.3µM	?	?	?
CCC1CCc2c(sc(NC(=O)c3ccco3)c2C(N)=O)C1 (configuration not stated)	nt	nt	i	3.98µM	i	i
COc1ccccc1NC(=O)COC(=O)COc1cccc2c1OC(C)(C)C2	i	i	i	i	nt	i
CN(Cc1cn(C)c2ccccc12)C(=S)Nc1cc(F)cc(F)c1	i	i	12µM	i	i	i
Brc1ccc(C2Nc3cccc4cccc(c34)N2)cc1	i	i	nt	i	nt	nt
c1ccc(OCCCCn2cnc3ccccc32)cc1	i	i	i	?	i	i

Source: PubChem (National Center for Advancing Translational Sciences (NCATS))
